Shown are actives, neighbours in structure and some others; about 1.4% of the full set was active somewhere.
IL-2 act – qHTS of IL-2 Activators; IL-2 activation reporter assay, cell-based qHTS; stimulated with anti-CD3/CD4/CD28 beads; in transgenic mouse T cells; activation, % (series mostly up to about 46 µM); 0.065% of 360,000 active; in the data active means activation above about 50%; inconclusive means mostly about 30% to 49%; further: 0% is about no effect
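Readout: EGFP and DsRed signals by fluorescent plate cytometry. Unstimulated transgenic mouse T cells received compound 60 min before antibody-bead stimulation, then incubated 18 h at 37 degrees C.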
BRCA1 expr act – qHTS Assay to Identify Small Molecule Activators of BRCA1 Expression | MCF7-BRCA1-FFLuc reporter, luminescence, 48 h; response scale: scaled: vehicle 0%, 10 µM genistein 100% | Potency, µM (top dose mostly 46.1 µM), without a hit: at the top dose activation, usual class: activators | 1.1% of 380,000 active; further: potency means the concentration at half of the fitted maximal effect; nearly all actives have a fitted effect of over 80% in size
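Cells: MCF7-BRCA1-FFLuc, 2000/well. Exposure: 48 h, 37 °C, 5% CO2. Read: luminescence, 15 min post-substrate. Controls: genistein 10 microM (maximal activation), DMSO (neutral).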
N370S GC – qHTS Assay for Inhibitors and Activators of N370S glucocerebrosidase as a Potential Chaperone Treatment of Gaucher Disease | Lysosomal acid glucosylceramidase (Homo sapiens), P04062 | N370S GC spleen homogenate, 4MU-glucoside fluorescence | Potency, µM (highest dose often 59.4 µM), for the others: at the top dose activity change, negative = inhibition, actives largely listed as inhibitors | 0.092% of 330,000 active;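 further: potency means the concentration at half of the fitted maximal effect; 0% = full enzyme activity and -100% = no enzyme basal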
Nrf2 activator – qHTS of Nrf2 Activators; AREc32 ARE-luciferase reporter (MCF7-derived line), luminescence, 24 h; Potency, µM (highest dose often 46.1 µM), without a hit: at the top dose activation, actives largely listed as activators; 0.31% of 410,000 active; AID 624171, 2012; further: potency means the concentration at half of the fitted maximal effect; % of control where 0% means no effect; nearly all actives have a fitted effect of over 65% in size
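AREc32_Fluc, 1000 cells/well, OPTI-MEM + 5% FBS, o/n 37 deg C 5% CO2; 23 nL cpd by pin tool, 24 hr; Steady-Glo 30 min RT, luminescence.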
Integrin act MD – qHTS for Activators of Integrin-Mediated Alleviation for Muscular Dystrophy; alpha7betagal myoblasts, beta-gal FDG fluorescence, 48 h; Potency, µM (series often up to 38.3 µM), inactives show at the top dose activation, usual class: activators; 0.064% of 350,000 active;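 further: potency means the concentration at half of the fitted maximal effect; 100% = response of the positive control SU9516; nearly all actives have a fitted effect of over 60% in size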
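alpha7betagal+/- myoblasts (passage 13, 250/well) treated 48 h at 37C with compounds at 1:260 dilution of DMSO stock. Lysed, then beta-galactosidase activity read as FDG fluorescence (ex 480/em 540) after 30 min, with pre-read for autofluorescence.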
Chronic BCR inh – qHTS Assay to Find Inhibitors of Chronic Active B-Cell Receptor Signaling; ABC-DLBCL IkBa-CBG/CBR reporter, luminescence ratio, 4 h; Potency, µM (highest dose often 46.1 µM), without a hit: at the top dose activity change, negative = inhibition, hits mostly inhibitors; 0.05% of 340,000 active; AID 493014, 2011; active means well fitted inhibition curve with a large enough effect in the signal ratio, with a control signal flat, not every such curve was filed as active; inconclusive means small, poorly fitted or top-dose-only effect, or effect the other way, or a change in a side signal; the % refers to the signal ratio;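 further: potency means the concentration at half of the fitted maximal effect; plate controls were basal doxycycline-induced cells for no effect and cells given 10 µM MG132 for full effect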
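Doxycycline induced both beetle luciferases in TMD8 lymphoma cells; IKK-driven degradation limits the IkappaBalpha-fused green signal, while red luminescence normalises for cell number and nonspecific effects. Compounds tested up to 46 uM, 4 hrs.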
An asterisk follows results filed as active; u = inconclusive; x = not tested or not shown; [ ] = another dose, or the depositor's remark. Unless noted, the call rests on the fitted dose curve; in most records, active means well fitted curve in the direction sought with a large enough effect; inconclusive means small, poorly fitted or top-dose-only effect, or another doubt; inactive means no such curve, though single readings can be large; an effect the other way counts as inactive or inconclusive.

SMILES | IL-2 act | BRCA1 expr act | N370S GC | Nrf2 activator | Integrin act MD | Chronic BCR inh
Cc1ccc(S(=O)(=O)N2CCN(c3cc(-c4cccs4)nc4ccccc34)CC2)cc1 | x | 14% | x | x | x | x
Cc1nc(-c2ccc(NC(=O)c3ccc(Br)o3)cc2)cs1 | 1 | 11µM* | -5% | 4% | -23% | u
CC1=CC2C(C(C)C)CCC(C)(O)C2CC1 (centres undefined) | x | x | -27% | x | x | x
O=C(N/N=C\c1ccc2c(c1)OCO2)c1ccco1 | -3 | 3.2µM* | 1% | 0% | 20% | u
Cc1ccc(C)c(-c2nnc(NC(=O)c3ccc([N+](=O)[O-])o3)o2)c1 | -3 | -84% | -3% | 3.5µM* | 2% | u
COc1ccc(-c2ccc(CCC(=O)O)n2-c2ccccc2O)cc1 | 0 | -32% | -13% | 13% | -25% | 16µM*
COc1ccc(/C=C(\C#N)c2nc3ccccc3c(=O)[nH]2)cc1OC | x | x | x | 0% | x | x
Cc1ccccc1C(=O)Nc1ccc2c(c1)nc(CCNC(=O)c1ccco1)n2C | -2 | 44% | -15% | 0% | 5% | u
CCOc1ccc(NC(=O)[C@H](Cc2ccccc2)N2Cc3ccccc3C2=O)cc1 | x | 9% | x | -1% | x | x
c1ccc(-c2cncn2-c2ccccc2)cc1 | 0 | u | 2% | 5% | 1% | -2%
O=C(Cc1ccccc1)Nc1ccc(NC(=O)c2ccccc2)nc1 | -1 | 13µM* | -9% | 9% | u | u
COc1cccc(NC(=O)c2ccccc2OCC(=O)Nc2ccc(Br)cc2)c1 | x | -9% | x | x | x | x
O=C(COc1ccccc1C(=O)Nc1ccccc1)Nc1ccc(Br)cc1 | x | 5% | x | x | x | x
O=C(CSc1ncccn1)NC(=O)NC1CCCC1 | -2 | 38% | x | 1% | 16% | x
CCc1ccc(NC(=O)Nc2ccon2)cc1 | 0 | 3.2µM* | -8% | 3% | 8% | 1%
Cc1ccc2cc(NC(=O)c3ccccc3C)ccc2n1 | 1 | 7.1µM* | -12% | 0% | -20% | u
COC(=O)N1CCCCC1c1cc(C(=O)NCc2ccccc2)no1 (centres undefined) | 0 | 0% | x | 0% | x | x
COc1ccc(OCc2cc(C(=O)N(C)Cc3cnccn3)no2)c(Cl)c1 | -3 | 8.9µM* | 2% | 0% | 5% | -4%
COc1ccc(-c2ccc(NC(=O)c3ccco3)cc2)nn1 | 0 | u | 1% | -1% | -24% | u
COC(=O)C1=C(C)NC(C)=C(C(=O)OC)C1c1ccccc1OCc1c(C)no[n+]1[O-] | -2 | -2% | 1% | 4% | 2.8µM* | -16%
O=C(Nc1nc(-c2ccccn2)cs1)c1ccc([N+](=O)[O-])o1 | -3 | -72% | -6% | 11µM* | -29% | u
CCC(C)N=Cc1c(NCc2ccco2)nc2c(C)cccn2c1=O (centres undefined) | -2 | -30% | 9% | 13µM* | -5% | 0%
Cc1nc([N+](=O)[O-])cn1CC(O)c1ccc2c(c1)OCCO2 (centres undefined) | x | 0% | x | x | x | x
COc1ccc(NC2=C(Cl)C(=O)N(CCc3ccccc3)C2=O)cc1 | -1 | 42% | -7% | u | -32% | 0%
CCOC(=O)C1(Cc2ccccc2Cl)CCN(C(=O)CN2CCOC2=O)CC1 | -2 | 13µM* | 11% | 0%[9.22 µM] | 24% | u
Cc1ccccc1OCCn1cnc2c(N)ncnc21 | 0 | -1% | 4% | 5% | -4% | 18µM*
CCN(C(=O)C(=O)c1c(C)[nH]c2ccccc12)c1ccccc1 | x | 3% | x | x | x | x
C[C@H](NC(=O)COc1ccc(Cl)cc1)C(=O)N1CCC2(CC1)NCCc1[nH]cnc12 | -1 | 5% | -4% | 0% | 3% | -2%

Source: PubChem
